# Laboratory results reported in PubChem BioAssay (NCATS).
# Inconclusive results are not listed. Entries that show only a call come without a potency. Active and inactive are the calls of the source. Unless noted, calls follow the shape of the dose curve; as a rule, active = well fitted curve in the direction sought with a large enough effect; inconclusive = small, poorly fitted or top-dose-only effect, or another doubt; inactive = no such curve, though single readings can be large; an effect the other way counts as inactive or inconclusive.
# Legend:
# [1] = biological target: Lysosomal acid glucosylceramidase (Homo sapiens) (UniProt P04062); test: Glucocerebrosidase-p2 (AID 348; in the data active = potency below about 10 µM; also: potency is read from the fitted curve at half-maximal effect); details: purified GBA, blue fluorogenic substrate, 40 min
# Sequence of Lysosomal acid glucosylceramidase (Homo sapiens) (P04062 whole entry, looked up): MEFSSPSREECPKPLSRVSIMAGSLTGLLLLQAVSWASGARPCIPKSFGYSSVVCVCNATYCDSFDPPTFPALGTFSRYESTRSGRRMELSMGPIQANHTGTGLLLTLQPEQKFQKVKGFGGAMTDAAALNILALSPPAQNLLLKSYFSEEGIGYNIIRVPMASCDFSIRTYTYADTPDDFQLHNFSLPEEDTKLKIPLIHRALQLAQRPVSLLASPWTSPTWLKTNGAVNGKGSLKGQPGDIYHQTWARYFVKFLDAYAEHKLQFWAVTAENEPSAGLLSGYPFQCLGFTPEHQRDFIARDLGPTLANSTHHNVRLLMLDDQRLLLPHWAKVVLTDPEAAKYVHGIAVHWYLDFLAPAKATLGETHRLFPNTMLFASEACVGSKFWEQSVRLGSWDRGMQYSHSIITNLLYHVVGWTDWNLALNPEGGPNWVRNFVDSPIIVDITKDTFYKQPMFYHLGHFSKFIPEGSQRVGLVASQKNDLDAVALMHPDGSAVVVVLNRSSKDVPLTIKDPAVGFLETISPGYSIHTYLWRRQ
# Summary of the method: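 Compounds titrated from 0.6 nM upwards against 0.2 nM enzyme in pH 5.9 citric acid/KH2PO4, taurocholate, tween-20; blue fluorogenic substrate 80 uM, 40 min room temperature, stopped and read Ex 365/Em 440 for AC50.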
# [2] = AP1 Signaling Pathway (AID 357; active = well fitted curve in either direction with a large enough effect, not every such curve was filed as active)
# Summary of the method: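 AP-1-bla ME-180 cells with beta-lactamase reporter under AP-1 response element, stimulated with EC50 EGF; compounds titrated, 5 hours at 37 degrees Celsius. CCF4 read at 460/530 nm ratio; positive and negative modulators judged by AC50.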
# [3] = biological target: Cytochrome P450 1A2 (Homo sapiens) (UniProt P05177); test: p450-cyp1a2 (AID 410; calls by dose curve; also: potency is read from the fitted curve at half-maximal effect)
# Sequence of Cytochrome P450 1A2 (Homo sapiens) (P05177 whole entry, looked up): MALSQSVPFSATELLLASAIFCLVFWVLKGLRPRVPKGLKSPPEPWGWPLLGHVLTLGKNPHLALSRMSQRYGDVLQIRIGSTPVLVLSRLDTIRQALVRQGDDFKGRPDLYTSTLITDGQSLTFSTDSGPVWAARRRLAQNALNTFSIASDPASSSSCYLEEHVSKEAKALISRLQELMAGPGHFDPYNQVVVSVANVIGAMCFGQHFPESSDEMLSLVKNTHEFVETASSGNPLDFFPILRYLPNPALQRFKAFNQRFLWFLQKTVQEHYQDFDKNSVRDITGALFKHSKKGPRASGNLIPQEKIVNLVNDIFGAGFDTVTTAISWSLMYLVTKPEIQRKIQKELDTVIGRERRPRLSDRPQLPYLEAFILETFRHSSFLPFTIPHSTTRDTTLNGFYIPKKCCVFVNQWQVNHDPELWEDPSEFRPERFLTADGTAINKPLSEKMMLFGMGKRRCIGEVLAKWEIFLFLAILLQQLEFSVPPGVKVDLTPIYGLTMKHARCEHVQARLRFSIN
# Summary of the method: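 20nM CYP1A2 with 100uM Luciferin-ME (at Km) in 100mM KPO4; compound preincubated 10 min, NADPH regeneration added, 60 min at room temperature. Luciferin quantified by luminescence after detection reagent; normalized to 57 uM furafylline.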
# [4] = Stat Signaling Pathway (AID 446; active = well fitted curve in either direction with a large enough effect, not every such curve was filed as active;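 also: ME-180 cervical cancer cells given 40 pM IL-6 alongside compound; SIE-controlled beta-lactamase reporter measured as 460/530 nm FRET emission ratio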)
# Summary of the method: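 Screening format detects activators and inhibitors alike: ME-180 SIE-bla cells stimulated at 40 pM IL-6 for 5 hrs with compound, then dual-emission beta-lactamase read at 405 nm excitation.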
# [5] = biological target: Glucocorticoid receptor (Homo sapiens) (UniProt P04150); test: GR-EFC Redistribution (AID 451; calls by dose curve; also: potency is read from the fitted curve at half-maximal effect); details: CHO-K1 GR-EFC translocation, beta-gal luminescence, 2 h
# Sequence of Glucocorticoid receptor (Homo sapiens) (P04150 whole entry, looked up, the tested form may be a part): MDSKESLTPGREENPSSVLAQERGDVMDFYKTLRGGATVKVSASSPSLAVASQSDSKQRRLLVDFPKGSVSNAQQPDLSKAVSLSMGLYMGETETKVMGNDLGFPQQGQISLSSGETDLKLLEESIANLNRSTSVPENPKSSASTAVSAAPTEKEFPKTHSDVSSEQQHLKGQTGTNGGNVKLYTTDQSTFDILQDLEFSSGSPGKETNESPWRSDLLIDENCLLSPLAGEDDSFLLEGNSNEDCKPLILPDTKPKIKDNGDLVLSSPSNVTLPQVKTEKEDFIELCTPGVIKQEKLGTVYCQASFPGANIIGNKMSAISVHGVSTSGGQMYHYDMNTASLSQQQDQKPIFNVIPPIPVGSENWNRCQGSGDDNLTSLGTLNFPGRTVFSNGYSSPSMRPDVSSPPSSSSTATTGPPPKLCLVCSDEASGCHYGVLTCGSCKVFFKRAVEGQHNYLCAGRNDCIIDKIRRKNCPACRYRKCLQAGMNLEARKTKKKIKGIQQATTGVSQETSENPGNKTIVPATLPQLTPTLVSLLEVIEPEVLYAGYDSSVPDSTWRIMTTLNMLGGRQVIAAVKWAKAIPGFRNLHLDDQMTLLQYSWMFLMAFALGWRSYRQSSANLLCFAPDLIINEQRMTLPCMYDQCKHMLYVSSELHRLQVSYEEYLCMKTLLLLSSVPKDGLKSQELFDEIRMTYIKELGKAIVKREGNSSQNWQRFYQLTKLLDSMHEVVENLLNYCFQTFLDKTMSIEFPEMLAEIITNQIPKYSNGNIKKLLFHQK
# Summary of the method: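 CHO-K1 cells stably expressing nuclear-localized β-gal enzyme acceptor and GR fused C-terminally to the enzyme donor fragment; ligand-driven nuclear translocation restores β-gal by complementation. Compounds titrated up to 46 uM final, 2 h at 37 °C; luminescence read.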
# [6] = biological target: Mitogen-activated protein kinase 10 (Mus musculus) (UniProt Q61831); test: JNK3 AlphaScreen Assay (AID 530; active = well fitted curve in either direction with a large enough effect, not every such curve was filed as active;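 also: kinase came from lysate of stimulated human HepG2 cells; signal reports phosphorylation of biotinylated GST-cJun 1-79 at Ser73 with 10 µM ATP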)
# Summary of the method: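 Inhibitors reduce antibody binding to phosphorylated biotin-cJun, lowering AlphaScreen luminescence. Lysates from HepG2 cells pre-activated by IL-1beta plus TNF-alpha supplied JNK3; compounds were titrated.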
# [7] = biological target: 3',5'-cyclic-AMP phosphodiesterase 4B (Homo sapiens) (UniProt Q07343); test: qHTS Assay for Inhibitors of PDE-IV (AID 607; active = well fitted activation curve with a large enough effect in the main read-out, with a control signal flat, not every such curve was filed as active)
# Sequence of 3',5'-cyclic-AMP phosphodiesterase 4B (Homo sapiens) (Q07343 whole entry, looked up): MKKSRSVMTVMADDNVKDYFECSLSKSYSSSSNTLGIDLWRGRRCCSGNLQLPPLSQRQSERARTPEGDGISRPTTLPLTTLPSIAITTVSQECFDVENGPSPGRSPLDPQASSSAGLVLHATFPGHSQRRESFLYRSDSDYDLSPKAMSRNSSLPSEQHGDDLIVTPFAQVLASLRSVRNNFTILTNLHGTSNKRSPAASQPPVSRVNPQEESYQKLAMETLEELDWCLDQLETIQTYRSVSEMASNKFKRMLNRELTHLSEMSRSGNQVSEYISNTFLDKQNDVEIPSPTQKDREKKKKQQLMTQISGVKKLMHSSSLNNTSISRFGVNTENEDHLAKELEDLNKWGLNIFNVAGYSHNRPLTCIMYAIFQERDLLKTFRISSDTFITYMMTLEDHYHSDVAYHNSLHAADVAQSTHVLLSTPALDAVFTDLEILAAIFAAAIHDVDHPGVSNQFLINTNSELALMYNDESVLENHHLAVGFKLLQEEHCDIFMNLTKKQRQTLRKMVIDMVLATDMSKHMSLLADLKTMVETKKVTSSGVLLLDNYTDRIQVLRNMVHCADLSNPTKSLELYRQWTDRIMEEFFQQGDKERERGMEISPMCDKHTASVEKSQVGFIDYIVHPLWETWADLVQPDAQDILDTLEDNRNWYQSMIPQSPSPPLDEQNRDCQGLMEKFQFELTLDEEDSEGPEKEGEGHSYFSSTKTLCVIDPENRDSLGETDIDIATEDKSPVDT
# Summary of the method: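 The readout is membrane depolarisation from a cAMP-sensing CNG channel, detected with a potential dye at ex 535/em 590. Cells were HEK293-derived (endogenous PDE-IV) at 1000 cells/well, titrated up to 22.9 uM final.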
# [8] = biological target: Cytochrome P450 3A4 (Homo sapiens) (UniProt P08684); test: qHTS Assay for Activators of Cytochrome P450 3A4 (AID 885); also: nearly all actives have a fitted effect of over 65% in size
# Sequence of Cytochrome P450 3A4 (Homo sapiens) (P08684 whole entry, looked up): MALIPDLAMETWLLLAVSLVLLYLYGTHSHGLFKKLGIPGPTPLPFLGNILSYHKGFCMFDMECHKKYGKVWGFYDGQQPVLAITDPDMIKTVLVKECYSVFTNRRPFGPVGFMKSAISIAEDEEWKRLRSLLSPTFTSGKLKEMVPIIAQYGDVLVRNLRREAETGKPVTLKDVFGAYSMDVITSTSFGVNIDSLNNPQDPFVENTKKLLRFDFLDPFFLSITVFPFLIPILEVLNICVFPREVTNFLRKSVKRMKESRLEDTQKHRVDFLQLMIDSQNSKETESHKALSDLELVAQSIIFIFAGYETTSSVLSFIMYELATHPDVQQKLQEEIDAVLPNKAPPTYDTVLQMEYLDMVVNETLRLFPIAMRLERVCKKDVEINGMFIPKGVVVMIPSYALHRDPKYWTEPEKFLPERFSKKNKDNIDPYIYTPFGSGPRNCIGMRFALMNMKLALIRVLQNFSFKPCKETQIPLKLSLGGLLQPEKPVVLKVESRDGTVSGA
# Summary of the method: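 Steps: enzyme/substrate mix dispensed; compound added, 10 min RT; NADPH regeneration solution added, 60 min RT; luciferin detection buffer stops reaction; 20 min later luminescence measured.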
# [9] = biological target: Cytochrome P450 2D6 (Homo sapiens) (UniProt P10635); test: qHTS Assay for Inhibitors and Substrates of Cytochrome P450 2D6 (AID 891);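 also: luciferin methyl ether substrate demethylated by CYP2D6 with NADPH regeneration; nearly all actives have a fitted effect of over 60% in size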
# Sequence of Cytochrome P450 2D6 (Homo sapiens) (P10635 whole entry, looked up): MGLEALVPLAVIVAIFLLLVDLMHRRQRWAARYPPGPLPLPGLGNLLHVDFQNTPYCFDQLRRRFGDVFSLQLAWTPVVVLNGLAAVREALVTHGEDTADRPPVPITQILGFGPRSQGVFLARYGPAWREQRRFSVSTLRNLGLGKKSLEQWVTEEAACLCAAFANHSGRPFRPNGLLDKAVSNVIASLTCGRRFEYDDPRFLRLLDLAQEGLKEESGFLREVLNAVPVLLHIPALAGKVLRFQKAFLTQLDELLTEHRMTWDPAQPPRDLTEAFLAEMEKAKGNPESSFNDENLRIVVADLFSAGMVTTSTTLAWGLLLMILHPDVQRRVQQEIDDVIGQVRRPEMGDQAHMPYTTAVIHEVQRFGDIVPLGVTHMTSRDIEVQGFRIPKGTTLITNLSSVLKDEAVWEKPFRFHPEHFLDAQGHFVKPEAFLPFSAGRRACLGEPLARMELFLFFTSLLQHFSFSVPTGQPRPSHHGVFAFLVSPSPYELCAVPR
# Summary of the method: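 Human CYP2D6 (5 nM) with 30 uM Luciferin-ME EGE (at Km) in 100 mM KPO4, compound preincubated 10 min, then NADPH regeneration system for 60 min at room temperature. Luciferin read by luminescence; normalized to 1.43 uM quinidine.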
# [10] = biological target: Cytochrome P450 2C19 (Homo sapiens) (UniProt P33261); test: qHTS Assay for Inhibitors and Substrates of Cytochrome P450 2C19 (AID 899); also: nearly all actives have a fitted effect of over 60% in size
# Sequence of Cytochrome P450 2C19 (Homo sapiens) (P33261 whole entry, looked up): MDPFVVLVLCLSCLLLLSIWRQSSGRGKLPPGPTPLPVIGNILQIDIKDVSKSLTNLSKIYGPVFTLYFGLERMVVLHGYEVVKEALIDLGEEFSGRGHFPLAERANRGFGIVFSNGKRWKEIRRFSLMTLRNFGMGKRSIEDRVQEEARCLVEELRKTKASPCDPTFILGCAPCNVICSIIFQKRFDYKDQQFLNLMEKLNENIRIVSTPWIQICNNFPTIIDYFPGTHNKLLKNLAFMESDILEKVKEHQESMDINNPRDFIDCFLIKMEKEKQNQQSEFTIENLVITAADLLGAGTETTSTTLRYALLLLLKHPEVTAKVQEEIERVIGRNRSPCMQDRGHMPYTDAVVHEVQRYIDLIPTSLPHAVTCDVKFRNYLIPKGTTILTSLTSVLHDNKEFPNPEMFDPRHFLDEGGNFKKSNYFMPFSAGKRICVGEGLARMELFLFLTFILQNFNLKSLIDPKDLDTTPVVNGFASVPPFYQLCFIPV
# Summary of the method: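 Human CYP2C19 (5nM) with Luciferin-H EGE at 10uM (its KM) in 50mM KPO4 was preincubated with compound for 10 min at 37C. NADPH regeneration started a 60 min 37C reaction. Luciferin was read by luminescence, normalized to 57uM ketoconazole.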
# [11] = Primary qHTS for small molecule stabilizers of the endoplasmic reticulum resident proteome: Secreted ER Calcium Modulated Protein (SERCaMP) assay (AID 1508630)
# Summary of the method: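 GLuc-SERCaMP-expressing SH-SY5Y cells, pretreated 16 h with compound, are challenged with thapsigargin to empty ER calcium stores; after 4 h, coelenterazine is added directly to the medium and luminescence is imaged.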
# [12] = qHTS Assay for Lipid Storage Modulators (AID 1519; calls by dose curve); details: Drosophila S3 cells, BODIPY lipid droplet/cell ratio, laser cytometry, cells loaded with oleic acid
# Summary of the method: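 Cells seeded at 5,000 per well were treated with compounds over a concentration series and loaded with oleic acid (400 uM, as added). Lipid droplet fluorescence (488 nm excitation, 500-530 nm channel) was read by laser-scanning cytometry and normalized to 20 uM Triacsin C.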
# [13] = tested on: HIV-1 nucleocapsid protein NCp7 (binding to TG oligonucleotide); test: HIV Nucleocapsid (AID 346; call rule not given here;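 also: potency is read from the fitted curve at half-maximal effect; potency is for inhibitors that block NC binding and lower polarization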); details: HIV-1 NC / fluorescein-TGTGTGTG probe, fluorescence polarization
# Summary of the method: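 Inhibition of nucleocapsid binding to single-stranded 5'-TGTGTGTG probe (10 nM) was measured by fluorescence polarization after 1 hr at room temperature with 100 nM protein under high-salt, zinc-containing, reducing conditions.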
# [14] = measured here: cell count channel max response
# [15] = measured here: lipid channel max response
compound,measurement,setting,value
N#Cc1cccc(NC(=O)N2CC[C@@]3(CCCN(C(=O)Oc4ccccc4)C3)C2)c1,Potency,[1],> 11.4 µM (inactive)
same,outcome,[2],inactive
same,Potency,[3],inactive
same,outcome,[4],inactive
same,Potency,[5],> 46 µM (inactive)
same,outcome,[6],inactive
same,Potency,[7],inactive
same,Potency,[8],inactive
same,Potency,[9],inactive
same,Potency,[10],inactive
same,outcome,[11],inactive
C=C1CC[C@H](O)C/C1=C/C=C1\CCC[C@]2(C)[C@H]1CC[C@H]2[C@@H](C)CCCC(C)C,"activity change, negative = inhibition",[12]; at 25.7 µM (top of the series),0.847% (inactive)
same,max response,[12]; [14],8.85%
same,max response,[12]; [15],12%
COc1cc2c(c(OC)c1OC)-c1ccc(OC)c(=O)cc1C(NC(C)=O)CC2 (configuration not stated),"activity change, negative = inhibition",[12]; at 57.5 µM (top of the series),7.05% (inactive)
same,max response,[12]; [14],10.2%
same,max response,[12]; [15],20.2%
O=C(Oc1ccccc1)N1CCC2(CC1)CN(Cc1ccncc1)C2,Potency,[13],> 20 µM (inactive)
same,Potency,[1],> 11.4 µM (inactive)
same,outcome,[2],inactive
same,Potency,[3],10 µM (active)
same,outcome,[4],inactive
same,Potency,[5],> 46 µM (inactive)
same,outcome,[6],inactive
same,Potency,[7],inactive
same,Potency,[8],inactive
same,outcome,[11],inactive
